Reference: ChEMBL document CHEMBL1157539, “Thousands of chemical starting points for antimalarial lead identification” (Nature, 2010)

System: Plasmodium falciparum
Experiment: GSK_TCMDC: Inhibition of Plasmodium falciparum Dd2 in whole red blood cells, using parasite LDH activity as an index of growth. Test compounds present at 2uM
Format: functional

Question: For `Cc1ccc(CN2CCCN(Cc3ccc(C(=O)Nc4ccc(Cl)cc4)cc3)CC2)s1.O=C(O)C(F)(F)F`, which Inhibition is on record?
Answer: 5%

Question: For `COc1cc2nc(NCCc3ccccc3)nc(NCCc3ccccc3)c2cc1OC`, which Inhibition is on record?
Answer: 100%

Question: With `CCCc1ccc(C(=O)N2C(c3nccs3)C(C(N)=O)CC2(CC(C)C)C(=O)O)cc1` (configuration not stated) as the compound, how does the Inhibition read?
Answer: 80%

Question: `Cc1c(S(=O)(=O)Nc2ccc3nccc(N4CC(C)NC(C)C4)c3c2)sc2ccc(Cl)cc12.Cl` (configuration not stated) was tested. Which Inhibition did it give?
Answer: 0%

System: HepG2
Experiment: GSK_TCMDC: Percent inhibition of human HepG2 cell line. Test compounds present at 10uM.
Format: functional

Question: For `Cc1ccc(O)c(CN2CCCC(COC(c3ccc(F)cc3)c3ccc(F)cc3)C2)c1` (configuration not stated), which Inhibition is on record?
Answer: 19%

Question: Which Inhibition does the source give for `CS(=O)(=O)c1ccc(CNCc2ccc(-c3cccc(-c4nc5ccccc5[nH]4)c3)cc2)cc1.O=C(O)C(F)(F)F` here?
Answer: 17%

Question: How did the Inhibition turn out when `COc1ccc2nccc([C@@H](O)CN3CCC(NS(=O)(=O)c4cc(Br)c(Br)s4)CC3)c2c1` was run?
Answer: 14%

Question: For `CS(=O)(=O)c1ccc(CNCc2cccc(-c3ccc(-c4nc5cc(C(F)(F)F)ccc5[nH]4)cc3)c2)cc1.O=C(O)C(F)(F)F`, which Inhibition is on record?
Answer: 31%

Question: Which Inhibition does the source give for `CC(=O)Nc1cccc(C(=O)Nc2cccc(-c3csc(-c4nc5ccccc5[nH]4)c3)c2)c1` here?
Answer: 39%

Question: For `COc1ccc2nccc([C@@H](O)CN3CCC(NCc4nc5cc(F)ccc5o4)CC3)c2c1.O=C(O)C(=O)O`, which Inhibition is on record?
Answer: 14%

Question: `COc1cc(Cc2cnc(N)nc2N)cc(OCC(C)(C)C(=O)O)c1OC` was tested. Which Inhibition did it give?
Answer: 0%

Question: With `COc1cc(CCOc2c(C)nc(N)nc2N)cc(OC)c1OC.Cl` as the compound, how does the Inhibition read?
Answer: 59%

Question: How did the Inhibition turn out when `CCCNCc1ccc(-c2ccc(CNC3Cc4ccccc4C3)cc2)nc1.O=C(O)C(F)(F)F` was run?
Answer: 23%

Question: For `O=S(=O)(c1cc(Cl)c(Cl)cc1Cl)N1CCCCC(c2ccc(C(F)(F)F)cc2)=N1`, which Inhibition is on record?
Answer: 9%

Question: For `CCCCCOc1ccc(N2C(N)=NC(N)=NC2(C)C)cc1.Cl`, which Inhibition is on record?
Answer: 24%

Question: Which Inhibition does the source give for `CCc1c(C)nc(-n2nc(C)cc2NC(=O)CCc2ccccc2)[nH]c1=O` here?
Answer: 48%

Question: With `CCN(CC)CCOc1ccc(N(Cc2ccc(C(C)(C)C)cc2)C(=O)c2ccc(Cc3ccccc3)cc2)cc1OC.Cl` as the compound, how does the Inhibition read?
Answer: 5%

Question: How did the Inhibition turn out when `Fc1ccc(C(OCC2CCCN(Cc3cccc4cccnc34)C2)c2ccc(F)cc2)cc1` (configuration not stated) was run?
Answer: 21%

Question: For `Cl.N[C@@H](CCNC1CCN(c2cccc(C(F)(F)F)c2)CC1)Cc1ccc(F)c(F)c1`, which Inhibition is on record?
Answer: 100%

Question: How did the Inhibition turn out when `O=C(Nc1ccccc1)N1CCC(CN2CCOC(c3ccccc3)(c3ccccc3)C2)CC1` was run?
Answer: 10%

Question: Which Inhibition does the source give for `COc1ccc2nccc(N/N=C/c3cccc([N+](=O)[O-])c3)c2c1` here?
Answer: 4%

Question: With `Cc1nc2nc(N)nc(N)c2c(C)c1Cc1c(Cl)cccc1Cl.Cl` as the compound, how does the Inhibition read?
Answer: 7%

Question: How did the Inhibition turn out when `N=C(N)NCCCN(Cc1ccccc1)c1ccc(Cl)cc1.O=S(=O)(O)O` was run?
Answer: 0%

Question: `Br.N=c1n(CCN2CCCCC2)c2ccccc2n1CC(=O)c1cccc([N+](=O)[O-])c1` was tested. Which Inhibition did it give?
Answer: 10%

Question: For `N#Cc1ccc(-c2ccc(OCC(O)CN3CCCN(Cc4cccc(O)c4Cl)CC3)cc2)cc1` (configuration not stated), which Inhibition is on record?
Answer: 3%

Question: For `Fc1ccc2[nH]c(-c3ccc(-c4ccc(CNCC5CCCO5)cc4)cc3)nc2c1.O=C(O)C(F)(F)F` (configuration not stated), which Inhibition is on record?
Answer: 26%

Question: For `CNC(=O)C1Cc2c([nH]c3ccc(Cl)cc23)C2(CCN(CCc3ccccc3)CC2)N1` (configuration not stated), which Inhibition is on record?
Answer: 2%

Question: With `CCCCCCCN1CCC(NC(=O)Nc2ccnc3ccc(OC)cc23)C(C(=O)OCC)C1.O=C(O)C(=O)O` (configuration not stated) as the compound, how does the Inhibition read?
Answer: 11%

Question: `Br.CN(CCON1C(=N)N=C(N)NC1(C)C)c1ccccc1` was tested. Which Inhibition did it give?
Answer: 64%

Question: For `N#Cc1ccc2[nH]c(-c3cc(-c4cccc(F)c4)cnc3N)nc2c1.O=C(O)C(F)(F)F`, which Inhibition is on record?
Answer: 46%

Question: For `CC(C)CCN(Cc1cncn1Cc1cccc(C(F)(F)F)c1)C(=O)c1ccccc1C#N`, which Inhibition is on record?
Answer: 0%

Question: With `Br.COc1cc(CCON2C(N)=NC(N)=NC2(C)C)cc(OC)c1OC` as the compound, how does the Inhibition read?
Answer: 59%

Question: For `N#CCCN1CCN(Cc2cccc(-c3ccc(-c4nc5ccccc5[nH]4)s3)c2)CC1.O=C(O)C(F)(F)F`, which Inhibition is on record?
Answer: 48%

Question: Which Inhibition does the source give for `Cc1ccc(Cn2ncc(NC3CCNCC3)c(Cl)c2=O)cc1NC(=O)Nc1ccc(-c2ccccc2)cc1.O=C(O)C(F)(F)F` here?
Answer: 18%

Question: With `c1ccc(CCNc2nc(NCC(c3ccccc3)c3ccccc3)c3nc[nH]c3n2)cc1` as the compound, how does the Inhibition read?
Answer: 9%

Question: Which Inhibition does the source give for `Nc1c(-c2ccc(C(=O)NCCNCc3ccccc3)cc2)cnn1-c1ccc(C(F)(F)F)cc1.O=C(O)C(F)(F)F` here?
Answer: 23%

Question: Which Inhibition does the source give for `CN1CCN(CCCN(Cc2csc(-c3ccc(CNCc4ccccc4)cc3)n2)S(=O)(=O)c2cccc3cccnc23)CC1.O=C(O)C(F)(F)F` here?
Answer: 5%
